# Assay results as given in publication PMC7819943, “Rice protein-binding microarrays: a tool to detect cis-acting elements near promoter regions in rice”.
# Over roughly 68,000 sequences, “fluorescence intensity (a.u.)” has its median near 9,100; the highest 2% begin near 16,000. The sample as a whole holds a higher share of the highest values than the screen did.
# Target: OsWRKY34 (Oryza sativa, UniProt Q0JBA9 1-250)
# Assay: protein-binding microarray (RPBM); PBS, 2% BSA, 51.3 ng/ul salmon testes DNA, 50 uM zinc acetate, 200 nM TF, 25 C, 1 h; high values mean tight binding
# Details: protein: recombinant; tags: N-terminal polyhistidine and DsRed monomer fusion (pET32a); label: CyDye5-dUTP incorporated in the synthesized complementary strand; 3' TTTTT single-stranded linker to array surface; dsDNA, one strand shown
# In short: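 Polyhistidine-tagged DsRed fusions of transcription factors, joined at the N-terminus, were expressed in E. coli BL21-CodonPlus and isolated on Ni–NTA. They were incubated at 200 nM for 1 h at 25 °C on a custom Agilent array, double-stranded and BSA-blocked, in PBS with 2% BSA, salmon testes DNA and 50 µM zinc acetate. The binding signal is per-feature fluorescence intensity (arbitrary units) read on an Axon 4000B scanner after washing.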
# OsWRKY34, sequence (Q0JBA9 entry or part of it): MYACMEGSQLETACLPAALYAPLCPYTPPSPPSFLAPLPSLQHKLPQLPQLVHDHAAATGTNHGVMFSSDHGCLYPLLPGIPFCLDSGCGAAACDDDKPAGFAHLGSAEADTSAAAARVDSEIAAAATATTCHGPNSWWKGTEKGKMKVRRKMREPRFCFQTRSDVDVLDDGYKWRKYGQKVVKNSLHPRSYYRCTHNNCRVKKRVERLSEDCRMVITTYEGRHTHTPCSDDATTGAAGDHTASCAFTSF
row,Sequence,binding signal
1,GTACATACCCGTATTATTTATCTGTCGCTATGTAGGATTTCGGAGTCACCTAGTGCAG,10500 fluorescence intensity (a.u.)
2,TTTTTTTCTCCTTTCCTTCTTCTCTCTCTCTCTTTTTTTTCGGAGTCACCTAGTGCAG,8870 fluorescence intensity (a.u.)
3,CTCAACTCGGGATGACATTTGGGGTGTTTTTTTTTTGCAACGGAGTCACCTAGTGCAG,9820 fluorescence intensity (a.u.)
4,ATTTTATCCAACGTTTGACCATTCGTCTTATATAAAATATCGGAGTCACCTAGTGCAG,9960 fluorescence intensity (a.u.)
5,TCCCTTTTGAGTACCACTGCTGATATCTGGATGCCCGTCACGGAGTCACCTAGTGCAG,8080 fluorescence intensity (a.u.)
6,ACGACGAGGAGGCGGTGGTGGTCGTGCGCGGGGAGGAGTCCGGAGTCACCTAGTGCAG,9310 fluorescence intensity (a.u.)
7,CTAAATGTTTAACGCCGTTGACTTTTTAAAACATATTTGACGGAGTCACCTAGTGCAG,13400 fluorescence intensity (a.u.)
8,TTCTTCACCGTTTTGTTTTCTCTGCGCCTCAAATTTCCTTCGGAGTCACCTAGTGCAG,12000 fluorescence intensity (a.u.)
9,TTTTGGGGTGGGTTTTGGTATCTGATGCTTACGGGCATCTCGGAGTCACCTAGTGCAG,18100 fluorescence intensity (a.u.)
10,TATTGTCTGGGGTTTGCTTATTGGCTTTTCAGGCCATGTCCGGAGTCACCTAGTGCAG,9320 fluorescence intensity (a.u.)
11,ACGCACCAAAACACACGATCCTCTCGGATAAATCACAGCCCGGAGTCACCTAGTGCAG,27500 fluorescence intensity (a.u.)
12,TGTTTGCTTATTACTATTTTTTTTGGGGCGGGAAATTAAACGGAGTCACCTAGTGCAG,14100 fluorescence intensity (a.u.)
13,ATGTTTGACGCCGTTGATATTTTAGCACATGTTTGACTGTCGGAGTCACCTAGTGCAG,11400 fluorescence intensity (a.u.)
14,CAGCAGCAGTGGTGGTGGTGGTTTTGGTAGTGGCTGGGAGCGGAGTCACCTAGTGCAG,9780 fluorescence intensity (a.u.)
15,GTAGATGTAGTAGCTAGCTTTTGTTAATTTCAACGTTCCACGGAGTCACCTAGTGCAG,8380 fluorescence intensity (a.u.)
16,ATCGCCATATAGGCGCCACGTGGAACGAAGACTCGGTCAACGGAGTCACCTAGTGCAG,9350 fluorescence intensity (a.u.)
17,AAACTGTTCTCCTCCACTTGCCTATCTTATCCTCTCTTATCGGAGTCACCTAGTGCAG,8930 fluorescence intensity (a.u.)
18,CTCGATTCTTCTGCAGCTGGGCGGGAGGGGAGGCGTGGCGCGGAGTCACCTAGTGCAG,18300 fluorescence intensity (a.u.)
19,GCGGCAGGTTTCGGCGGCGGGGCGGGCGGCAGGTGTCGGCCGGAGTCACCTAGTGCAG,20000 fluorescence intensity (a.u.)
20,CCATTCCTCTGTTTACCTCTGCTCTGTATACATACTCCGGCGGAGTCACCTAGTGCAG,9220 fluorescence intensity (a.u.)
21,TTCCTCCATCCATTTTGTCAACTCCTCTCCGCTTTTCATCCGGAGTCACCTAGTGCAG,9640 fluorescence intensity (a.u.)

row,Sequence,binding signal
1,TCGGTGGGTGCCGGGCGGAGCGGTTTTTGAGGGAGGGGTCCGGAGTCACCTAGTGCAG,17600 fluorescence intensity (a.u.)
2,ATATTTGACGCCGTTGACTTTTTTAAACATGTTTGACCGTCGGAGTCACCTAGTGCAG,44400 fluorescence intensity (a.u.)
3,CATCGAGTAGCCGCCGCCGCCACCTGGTGCTCGTGACGCCCGGAGTCACCTAGTGCAG,8670 fluorescence intensity (a.u.)
4,TCATCAATGTCGACTTCTGTTTTGAAGTCGCTTTTTCATCCGGAGTCACCTAGTGCAG,9100 fluorescence intensity (a.u.)
5,TCTCTCTCTCTCTCCTCTGCATCCGCGCGCATTGCTCGATCGGAGTCACCTAGTGCAG,9000 fluorescence intensity (a.u.)
6,TGTTCTGCCGGGGTTGTTGCTTACTGATGCAAAACTCTTTCGGAGTCACCTAGTGCAG,9240 fluorescence intensity (a.u.)
7,GCGTTGTGGGTGTCTTGTGTTGTACTGCGTAATTCTTAAACGGAGTCACCTAGTGCAG,15000 fluorescence intensity (a.u.)
8,CTATCTTTTTCTCCATCTTTCTCTGTCCGTCCATTCACCCCGGAGTCACCTAGTGCAG,8690 fluorescence intensity (a.u.)
9,GTTTGACTATTTTATGCCTTGTAGCTTGAGCTACAGTTCACGGAGTCACCTAGTGCAG,10100 fluorescence intensity (a.u.)
10,ATAGTTTGTTGTTTCCCAGACATAATTTTTACTAGCTTATCGGAGTCACCTAGTGCAG,9630 fluorescence intensity (a.u.)
11,TTCTTTTCGCTAGTGATGTCTAGCGTTTCTTTTGACAAATCGGAGTCACCTAGTGCAG,8560 fluorescence intensity (a.u.)
12,ATGCTTGCCTTCTTCTTATTCTCCTTCCCTATGGTCTTCTCGGAGTCACCTAGTGCAG,8770 fluorescence intensity (a.u.)
13,GTGGGAGAGGCCGGCCGAGGGGAGGAGAGGGGAGGGGTGCCGGAGTCACCTAGTGCAG,10700 fluorescence intensity (a.u.)
14,TCGTTGACTTTTTAACCAACGTTTAACCATTCGTCTTATTCGGAGTCACCTAGTGCAG,18600 fluorescence intensity (a.u.)
15,TCGTTCTTGGCTGGGTTTGGTTTGGTTTGGTTTGGTCTCGCGGAGTCACCTAGTGCAG,45500 fluorescence intensity (a.u.)
16,GCTTCCGCCGCCGCGTCTTCTCGCCCTCGACTCCGCTCTCCGGAGTCACCTAGTGCAG,14700 fluorescence intensity (a.u.)
17,GTATGACGCCGTTGACTTTTTGGCCAACGTTTGACCATTCCGGAGTCACCTAGTGCAG,41500 fluorescence intensity (a.u.)
18,GCCGTCGCCGTCGCCGTCCTCCTCGTTGTCGTTGTCGTCGCGGAGTCACCTAGTGCAG,9000 fluorescence intensity (a.u.)
19,CTAAATTGTATTTCTATATGGACTTTGCTTTTTCTTTTTCCGGAGTCACCTAGTGCAG,10900 fluorescence intensity (a.u.)
20,GCCGCCATCGTTCCTGTTCGCCGCCCGTTGTCCTTCCAATCGGAGTCACCTAGTGCAG,13000 fluorescence intensity (a.u.)
21,AACTCACTCTCGCGTTCGCGTCGTCTCCGGCCTTTTCTTGCGGAGTCACCTAGTGCAG,8870 fluorescence intensity (a.u.)
